The record followed here is PubChem BioAssay AID588342 (National Center for Advancing Translational Sciences (NCATS), 2011).

Out of some 360,000 compounds screened, about 25,000 (6.9%) were called active. About 9% were inconclusive and are not listed. What follows is part of a selection rich in actives, with near analogues and random picks from the rest. A number with no mark means an inactive call. The call rests on the fitted dose curve; in most records, active means well fitted inhibition curve with a large enough effect; inconclusive means small, poorly fitted or top-dose-only effect; inactive means flat fitted curve, though single readings scatter.
Potency means the concentration at half of the fitted maximal effect.

Sequence of Luciferin 4-monooxygenase (Photinus pyralis) (P08659 whole entry, looked up): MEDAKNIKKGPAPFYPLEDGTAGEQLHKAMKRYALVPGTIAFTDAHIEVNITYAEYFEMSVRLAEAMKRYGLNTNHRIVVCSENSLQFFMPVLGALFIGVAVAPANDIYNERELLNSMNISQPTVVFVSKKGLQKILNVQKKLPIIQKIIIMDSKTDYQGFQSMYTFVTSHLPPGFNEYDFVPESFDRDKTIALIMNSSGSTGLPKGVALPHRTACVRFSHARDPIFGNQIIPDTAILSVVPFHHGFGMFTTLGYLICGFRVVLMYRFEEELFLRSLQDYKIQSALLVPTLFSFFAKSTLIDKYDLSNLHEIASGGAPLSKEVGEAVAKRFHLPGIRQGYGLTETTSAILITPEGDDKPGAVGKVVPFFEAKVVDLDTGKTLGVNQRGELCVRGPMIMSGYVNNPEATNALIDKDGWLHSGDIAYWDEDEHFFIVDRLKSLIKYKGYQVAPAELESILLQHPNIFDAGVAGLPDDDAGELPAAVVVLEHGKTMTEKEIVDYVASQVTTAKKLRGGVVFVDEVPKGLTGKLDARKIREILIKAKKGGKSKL

The test addresses Luciferin 4-monooxygenase (Photinus pyralis) (UniProt P08659). Description: qHTS profiling assay for firefly luciferase inhibitor/activator using purifed enzyme and Km concentrations of substrates (counterscreen for miR-21 project). Further: nearly all actives have a fitted effect of over 55% in size.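 On activity change, negative = inhibition: plate controls were vehicle for no effect and reference inhibitor for full effect.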 The settings on record: purified FLuc, luminescence inhibition; series mostly up to 57.5 µM; activity change, negative = inhibition: at the top concentration. Summed up:
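Biochemical qHTS of compounds, final roughly 60 µM downward over six points, against 10 nM purified firefly luciferase using Km concentrations of substrates (10 uM D-luciferin, 10 uM ATP) in Tris acetate pH 7.5 buffer; luminescence output.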
As to `COC(=O)C(NC(C)=O)(Nc1nc2c(s1)CCCC2)C(F)(F)F` (stereo not given), the “activity change, negative = inhibition” value is -1.43%.
Same read-out and setting: with `COc1ccc(C(CC(=O)Nc2ccc(C)cc2)NC(=O)C(F)(F)F)cc1` (stereo not given) the figure was -2.17%; with `Cc1cc(C)c(NC(=O)CS(=O)CC(=O)Nc2cccnc2)c(C)c1` (stereo not given), 0.546%.
For `Cc1cccc(CC(=O)N2CC(=O)Nc3ccc(F)cc3C2c2ccccc2)c1` (stereo not given), the “activity change, negative = inhibition” value is -1.47%.
As for `Cc1ccc(CNC(=O)Cc2cn(C)c3ccccc23)cc1`, the Potency is 15.1 µM (active).
Consider `CC(=O)c1cccc(NC(=O)CSc2nc3c(c(=O)[nH]2)CCC3)c1`, for which the “activity change, negative = inhibition” value was -13.1%.
Still for that read-out and setting: with `COc1ccc(C(=O)N2CCC(c3nc4ccccc4o3)CC2)cc1` the figure was -7.24%.
On the same count and under the same terms, with `COc1ccc(NC(=O)CSc2ncnc3[nH]ncc23)cc1` the figure was -2.98%.
Still for that read-out and setting: with `CCOc1ccccc1C(=O)NCc1ccc2c(c1)CCN2C(=O)c1ccc(F)cc1` the figure was -15%.
With `COc1cc(OC)cc(C(=O)Nc2c(C(=O)Nc3ccc(F)cc3)oc3ccccc23)c1`, the Potency is 2.69 µM (active).
Consider `CC(C)c1ccc(NC(=O)Cn2ncc3ccccc32)cc1`, for which the Potency is 10.7 µM (active).
`COc1ccc(-c2nc3ccccc3o2)cc1NC(=O)c1cc([N+](=O)[O-])ccc1N1CCOCC1`: the “activity change, negative = inhibition” value is 3.15%.
Take `CCOc1ccc(-c2nnn(CC(=O)N3CCN(c4ccc(F)cc4)CC3)n2)cc1OCC`: the “activity change, negative = inhibition” value was 4.38%.
On the same count and under the same terms, with `COc1cccc(CNc2nccn(-c3ccc(OC)c(OC)c3)c2=O)c1` the figure was -2.32%.
Same read-out and setting: with `Cc1c(NC(=O)c2cc(-c3ccc(Cl)s3)nc3ccccc23)c(=O)n(-c2ccccc2)n1C` the figure was -19.2%.
Regarding `Cc1ccc(C)c2sc(NC(=O)c3ccc(S(=O)(=O)N4CCCC4)cc3)nc12`, the “activity change, negative = inhibition” value was -4.28%.
On the same count and under the same terms, with `Cc1ccc(Nc2c(-c3ccc(Cl)cc3)nc3sccn23)c(C)c1` the figure was 1.53%.
For the compound `O=C(c1cccc(Cl)c1)N1CCN(CCc2ccncc2)CC1`, the “activity change, negative = inhibition” value is 0.749%.
On to `CCN(CC)c1ccc(/C=N/Nc2nc(C)cc(=O)[nH]2)cc1`, for which the Potency is 19 µM (active).
`Cc1cc(C)c(C#N)c(SCC(=O)N(CC(C)C)C2CCS(=O)(=O)C2)n1` (stereo not given): the “activity change, negative = inhibition” value is 0.183%.
As for `CC(C)Nc1nnc(SCC(=O)c2c[nH]c3ccccc23)s1`, the “activity change, negative = inhibition” value is -11.3%.
On the same count and under the same terms, with `COc1ccc(-n2c(SCC(=O)Nc3ccc(Cl)c(C)c3)nc3n[nH]c(C)c3c2=N)cc1` the figure was -0.344%.
Same read-out and setting: with `CCCCC(=O)OC1=CN(Cc2ccccc2)S(=O)(=O)c2ccccc21` the figure was 5.5%; with `Cc1ccc(S(=O)(=O)CC(=O)Nc2sc(C)c(C)c2C(N)=O)cc1`, 12%; with `COc1cccc(C(=O)NCCSc2ccc(Br)cc2)c1`, -13.2%.
Same read-out and setting: with `CCCCn1c(CNC(=O)C23CC4CC(CC(C4)C2)C3)nnc1SCC(=O)Nc1ccc(C)cc1` the figure was -12.5%.
Turning to `CCCC(=O)N1CCN(c2nc3c(OC)ccc(C)c3s2)CC1`, the “activity change, negative = inhibition” value is -13.8%.
On the same count and under the same terms, with `Cc1c(C=O)c2ccccc2n1CC(=O)O` the figure was -1.92%; with `O=S(=O)(c1ccc(Br)c2ccccc12)N1CCOCC1`, 1.95%; with `O=C(Nc1ccc(-c2csc(Nc3cccc(C(F)(F)F)c3)n2)cc1)c1cccc(C(F)(F)F)c1`, 1.5%.
For the compound `CCOC(=O)c1c(Cc2ccc(Cl)cc2)c[nH]c1C`, the Potency was 19 µM (active).
`Cc1ccc(Cn2c(CCCNC(=O)C3CCCCC3)nc3ccccc32)cc1`: the “activity change, negative = inhibition” value was -16.9%.
Still for that read-out and setting: with `O=C(CCN1C(=O)/C(=C/c2cccs2)SC1=S)NNC(=O)c1cccc(O)c1` the figure was -7.67%; with `Cc1ccc(Cl)cc1NC(=O)CSc1nc2ccccc2nc1Cc1ccccc1`, -1.64%.
Still for that read-out and setting: with `COc1ccc(CC(=O)N2CC(=O)Nc3ccc(Br)cc3C2c2ccc(F)cc2)cc1OC` (stereo not given) the figure was 0.675%.
With `O=C(CN1C(=O)CC(c2ccccc2)S(=O)(=O)c2ccccc21)NC1CCCC1` (stereo not given), the “activity change, negative = inhibition” value was -2.16%.
For `COc1cccc(C(=O)Nc2ccc(-c3cc(C(F)(F)F)nn3-c3ccccc3)cc2)c1`, the “activity change, negative = inhibition” value is 3.97%.
For `CCC(Sc1nncn1C)C(=O)Nc1nnc(-c2ccc(Cl)cc2)s1` (stereo not given), the Potency was 15.1 µM (active).
Take `O=C(Nc1ccccc1F)c1ccc2c(c1)OCO2`: the Potency was 19 µM (active).
Regarding `COc1ccccc1N=C(C)C1=C(O)COC1=O`, the “activity change, negative = inhibition” value was 2.19%.
Same read-out and setting: with `COc1ccc(C(=O)Nc2nonc2-c2ccc(OC)c(OC)c2)cc1Cl` the figure was -5.4%; with `CCOc1ccc(NC(=O)CN(C)C(=O)c2cccc(S(=O)(=O)N3CCCC3)c2)cc1OCC`, 2.17%.
Turning to `CN(C)S(=O)(=O)c1cc(C(=O)Nc2ccn(C)n2)c(Cl)cc1Cl`, the “activity change, negative = inhibition” value is 3%.
Same read-out and setting: with `CN1C(=O)c2[nH]nc(-c3ccc(F)cc3)c2C1c1ccccn1` (stereo not given) the figure was -3.01%.
Still for that read-out and setting: with `CC(=O)Nc1ccc(S(=O)(=O)NC2(C(F)(F)F)C(=O)NC(C)=C2C#N)cc1` (stereo not given) the figure was -3.82%.
On to `COc1ccc(-c2nn(-c3ccccc3)cc2/C=C\C(=O)Nc2ccc(C(=O)O)cc2)cc1`, for which the Potency is 15.1 µM (active).
`CCOC(=O)c1sc(NC(=O)c2sc(C)nc2C)nc1C`: the Potency is 6.01 µM (active).
`CCOC(=O)c1c(C)[nH]c(C2=NNC(=NC(C)COC)SC2)c1C` (stereo not given): the Potency is 8.49 µM (active).
On to `CCOc1ccc(C(=O)CCC(=O)Nc2ccncc2)cc1`, for which the “activity change, negative = inhibition” value is -4.1%.
On the same count and under the same terms, with `CCOC(=O)c1ccc(CS(=O)c2ccc(Cl)cc2)o1` (stereo not given) the figure was 2.9%.
